# In PubChem BioAssay (Tox21):
# Results filed as inconclusive are left out. Entries that show only a call come without a potency. Active and inactive are the calls of the source. Unless noted, calls follow the shape of the full dose curve.
# Experiments:
# [1] = qHTS assay to identify small molecule agonists of the sonic hedgehog signaling (Shh) pathway (AID 1259368);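 also: NIH/3T3-derived 3T3Gli1-Luc cells carrying a stable Gli1-driven firefly luciferase reporter; series mostly up to about 92 µM; nearly all actives have a fitted effect of over 15% in size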
# Summary of the method: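 Following a 24 hr incubation with DMSO-dissolved compounds at 37 C, 5% CO2, Gli1-Luc NIH/3T3-derived cells received luciferase reagent for 30 min at room temperature prior to luminescence measurement.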
# [2] = target: Estrogen receptor beta (Homo sapiens) (UniProt Q92731); assay: qHTS assay to identify small molecule agonists of the estrogen receptor beta (ER-beta) signaling pathway (AID 1259377; active = well fitted activation curve with a large enough effect in the signal ratio in the repeat runs, not every such curve was filed as active; the % refers to the signal ratio; also: potency is read from the fitted curve at half-maximal effect)
# Sequence of Estrogen receptor beta (Homo sapiens) (Q92731 whole entry, looked up): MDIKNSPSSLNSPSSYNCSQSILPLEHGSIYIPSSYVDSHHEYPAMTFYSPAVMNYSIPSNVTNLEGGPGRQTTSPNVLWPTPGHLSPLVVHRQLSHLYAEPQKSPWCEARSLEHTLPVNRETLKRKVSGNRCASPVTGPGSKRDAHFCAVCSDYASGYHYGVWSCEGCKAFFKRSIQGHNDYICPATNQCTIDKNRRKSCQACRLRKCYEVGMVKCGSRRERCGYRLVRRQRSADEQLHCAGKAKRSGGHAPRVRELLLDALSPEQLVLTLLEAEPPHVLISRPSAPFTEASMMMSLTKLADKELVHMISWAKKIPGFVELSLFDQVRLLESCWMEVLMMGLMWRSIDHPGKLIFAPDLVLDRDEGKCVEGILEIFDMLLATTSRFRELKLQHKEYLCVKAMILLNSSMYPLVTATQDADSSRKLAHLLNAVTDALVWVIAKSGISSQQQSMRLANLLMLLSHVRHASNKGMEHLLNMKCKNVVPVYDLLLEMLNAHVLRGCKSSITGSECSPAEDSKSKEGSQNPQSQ
# Summary of the method: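 A UAS-controlled beta-lactamase reporter in ER-beta-UAS-bla HEK293T cells reports receptor activation. Compounds act for 16 hr at 37C in 2% charcoal-stripped serum, and a FRET substrate is read by fluorescence after 2 hours.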
# [3] = target: Estrogen receptor beta (Homo sapiens) (UniProt Q92731); assay: qHTS assay to identify small molecule antagonists of the estrogen receptor beta (ER-beta) signaling pathway (AID 1259378; active = well fitted inhibition curve with a large enough effect in the signal ratio in the repeat runs, not every such curve was filed as active; the % refers to the signal ratio; also: potency is read from the fitted curve at half-maximal effect)
# Summary of the method: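 ER-beta-UAS-bla HEK293T (GripTite) cells in 2% charcoal-stripped FBS medium were preincubated 6 hr at 37C, dosed with compound, then stimulated with 1 nM E2 (final) for 16 hr; beta-lactamase reporter read by B/G FRET fluorescence after 2 hr substrate loading.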
# [4] = qHTS assay to identify small molecule agonists of the androgen receptor (AR) signaling pathway in the presence of an antagonist - cell viability counter screen (AID 1259379; active = well fitted curve in the direction sought with a large enough effect in the repeat runs; an effect the other way counts as inactive or inconclusive; also: nearly all actives have a fitted effect of over 25% in size; also: potency is read from the fitted curve at half-maximal effect)
# Summary of the method: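 Each compound was tested at 15 concentrations on MDA-kb2 cells in the presence of 3.0uM nilutamide. Viability was measured by CellTiter-Fluor fluorescence after a 16 hr incubation at 37C in a CO2-free atmosphere.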
# [5] = qHTS assay to identify small molecule agonists of the estrogen receptor beta (ER-beta) signaling pathway - cell viability counter screen (AID 1259380; active = well fitted curve in the direction sought with a large enough effect in the repeat runs; an effect the other way counts as inactive or inconclusive; also: nearly all actives have a fitted effect of over 30% in size; also: potency is read from the fitted curve at half-maximal effect)
# Summary of the method: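 Compounds dissolved in DMSO were pin-transferred onto ER-beta-UAS-bla HEK293T cells that had settled 6 hr, and exposure ran 16 hr at 37C. Following the reporter read, CellTiter-Glo luminescence after 30 min at room temperature indicated cytotoxicity.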
# [6] = qHTS assay to identify small molecule antagonists of the estrogen receptor beta (ER-beta) signaling pathway - cell viability counter screen (AID 1259382; active = well fitted curve in the direction sought with a large enough effect in the repeat runs; an effect the other way counts as inactive or inconclusive; also: nearly all actives have a fitted effect of over 55% in size; also: potency is read from the fitted curve at half-maximal effect)
# Summary of the method: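 CellTiter-Glo ATP luminescence measured after the LiveBLAzer read in the same wells; ER-beta-UAS-bla HEK293T cells, 16 hr compound treatment with 1nM 17-beta-estradiol agonist at 37C, 5% CO2.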
# [7] = target: Estrogen receptor (Homo sapiens) (UniProt P03372); assay: qHTS assay to identify small molecule agonists of the estrogen receptor alpha (ER-alpha) signaling pathway in the presence of an antagonist (AID 1259383); also: nearly all actives have a fitted effect of over 15% in size; also: potency is read from the fitted curve at half-maximal effect; as to activation: top concentration of the series differs between compounds
# Sequence of Estrogen receptor (Homo sapiens) (P03372 whole entry, looked up): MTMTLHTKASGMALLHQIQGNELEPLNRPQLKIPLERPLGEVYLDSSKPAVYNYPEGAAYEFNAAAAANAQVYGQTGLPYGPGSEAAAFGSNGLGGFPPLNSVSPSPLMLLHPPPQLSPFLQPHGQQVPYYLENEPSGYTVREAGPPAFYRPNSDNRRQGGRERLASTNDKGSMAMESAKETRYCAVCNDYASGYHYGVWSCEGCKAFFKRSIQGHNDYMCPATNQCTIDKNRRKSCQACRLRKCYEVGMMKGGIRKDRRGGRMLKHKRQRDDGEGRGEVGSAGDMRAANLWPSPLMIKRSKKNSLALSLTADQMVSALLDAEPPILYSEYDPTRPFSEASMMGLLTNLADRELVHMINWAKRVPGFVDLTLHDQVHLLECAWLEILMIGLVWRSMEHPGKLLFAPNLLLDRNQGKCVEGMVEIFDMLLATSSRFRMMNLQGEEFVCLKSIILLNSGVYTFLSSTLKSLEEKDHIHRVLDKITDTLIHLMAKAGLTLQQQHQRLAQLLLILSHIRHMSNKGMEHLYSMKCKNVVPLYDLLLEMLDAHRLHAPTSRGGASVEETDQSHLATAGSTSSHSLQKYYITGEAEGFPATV
# Summary of the method: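 Luminescent ERE-luciferase reporter, VM7Luc4E2 cells (endogenous ER-alpha); 10.0nM ICI-182,780 final; 15-point compound titration; 22hr at 37C; ONE-Glo, 30min RT.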
# [8] = qHTS assay to identify small molecule agonists or antagonists of the thyroid stimulating hormone receptor (TSHR) signaling pathway - wild type cell line counter screen (AID 1259384)
# Summary of the method: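 Wild-type HEK293 cells were plated 18 h at 37 C/5% CO2, pin-dosed with compound plus Ro20-1724 medium, held 30 min at room temperature, then given cAMP-d2 and anti-cAMP-cryptate; fluorescence was read after 1 h. Fifteen concentrations, triplicate.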
# [9] = target: Androgen receptor (Homo sapiens) (UniProt P10275); assay: qHTS assay to identify small molecule agonists of the androgen receptor (AR) signaling pathway in the presence of an antagonist (AID 1259381); also: nearly all actives have a fitted effect of over 15% in size; also: potency is read from the fitted curve at half-maximal effect
# Sequence of Androgen receptor (Homo sapiens) (P10275 whole entry, looked up): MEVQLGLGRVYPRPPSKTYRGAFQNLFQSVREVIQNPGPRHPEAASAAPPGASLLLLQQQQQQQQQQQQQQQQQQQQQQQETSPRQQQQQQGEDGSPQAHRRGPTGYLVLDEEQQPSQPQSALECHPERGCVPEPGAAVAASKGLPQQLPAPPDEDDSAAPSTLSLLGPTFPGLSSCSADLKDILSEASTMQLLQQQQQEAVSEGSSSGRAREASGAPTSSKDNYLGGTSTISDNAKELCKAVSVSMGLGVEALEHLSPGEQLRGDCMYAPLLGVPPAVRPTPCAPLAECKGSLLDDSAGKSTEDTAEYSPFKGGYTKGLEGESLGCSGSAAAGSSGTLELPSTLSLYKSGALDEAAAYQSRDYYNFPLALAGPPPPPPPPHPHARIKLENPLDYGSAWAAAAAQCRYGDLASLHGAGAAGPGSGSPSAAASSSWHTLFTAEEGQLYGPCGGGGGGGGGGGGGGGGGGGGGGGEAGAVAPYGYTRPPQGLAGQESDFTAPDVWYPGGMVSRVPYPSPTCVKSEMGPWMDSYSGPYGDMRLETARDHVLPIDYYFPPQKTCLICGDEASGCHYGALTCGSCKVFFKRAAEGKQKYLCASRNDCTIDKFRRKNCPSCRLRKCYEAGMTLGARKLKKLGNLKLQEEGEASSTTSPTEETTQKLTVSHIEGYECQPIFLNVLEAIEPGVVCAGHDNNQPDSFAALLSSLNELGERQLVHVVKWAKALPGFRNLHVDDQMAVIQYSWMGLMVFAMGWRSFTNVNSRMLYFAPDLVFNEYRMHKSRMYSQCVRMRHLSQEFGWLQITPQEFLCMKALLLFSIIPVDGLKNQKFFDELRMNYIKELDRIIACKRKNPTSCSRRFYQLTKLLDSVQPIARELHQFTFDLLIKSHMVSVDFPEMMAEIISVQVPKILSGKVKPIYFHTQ
# Summary of the method: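 Plated MDA-kb2 cells (3,000/well) were pre-incubated 5hr, given nilutamide (3.0uM final) or buffer, then dosed with compounds in DMSO at 15 concentrations. Luciferase activity was quantified by luminescence after 16hr at 37C.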
# [10] = qHTS assay to identify small molecule antagonists of the sonic hedgehog signaling (Shh) pathway (AID 1259369); also: nearly all actives have a fitted effect of over 45% in size; also: potency is read from the fitted curve at half-maximal effect
# Summary of the method: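 Read-out is luminescence from a firefly luciferase gene controlled by the Gli1 response element, in 3T3Gli1-Luc cells pre-incubated 4hr then exposed to compounds and conditioned medium for 24hr.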
Compound,Potency [1],Potency [2],Potency [3],Potency [4],Potency [5],Potency [6],Potency [7],outcome [8],Potency [9],Potency [10]
C=C1c2cccc(O)c2C(O)=C2C(=O)[C@]3(O)C(O)=C(C(N)=O)C(=O)[C@@H](N(C)C)[C@@H]3[C@@H](O)[C@H]12,inactive,inactive,inactive,inactive,inactive,inactive,inactive,,,
CCCCCCCC/C=C\CCCCCCCCO,inactive,inactive,inactive,inactive,inactive,,,inactive,,
CC1(C)[C@@H](OC(=O)CCC(=O)O)CC[C@]2(C)[C@H]3C(=O)C=C4[C@@H]5C[C@@](C)(C(=O)O)CC[C@]5(C)CC[C@@]4(C)[C@]3(C)CC[C@@H]12,inactive,inactive,,inactive,inactive,inactive,,inactive,,
FC(F)(F)c1ccccc1Cl,inactive,inactive,,inactive,inactive,inactive,inactive,,,
C1COC1,inactive,inactive,inactive,,inactive,inactive,inactive,inactive,inactive,
CC(C)C=O,inactive,inactive,inactive,inactive,inactive,inactive,,inactive,,
c1ccc(C[n+]2cccc3ccccc32)cc1,inactive,inactive,,48.6 µM (active),inactive,inactive,inactive,inactive,,
C=C(C)C(=O)OCCOCCOC(=O)C(=C)C,inactive,inactive,inactive,,inactive,,inactive,,,
Cc1ccc(Cl)c(Nc2ccccc2C(=O)O)c1Cl,inactive,,,,,,,inactive,,inactive
CC1(C)O[C@@H]2C[C@H]3[C@@H]4C[C@H](F)C5=CC(=O)C=C[C@]5(C)[C@H]4[C@@H](O)C[C@]3(C)[C@]2(C(=O)CO)O1,inactive,inactive,inactive,inactive,inactive,inactive,inactive,inactive,,
CCC(OCCCOC)OC(C)=O (stereo not given),inactive,inactive,inactive,inactive,inactive,inactive,,inactive,,
C=CC(=O)[O-].C=CC(=O)[O-].[Zn+2],inactive,inactive,inactive,inactive,inactive,,inactive,inactive,,
C/C=C(/C(=C/C)c1ccc(O)cc1)c1ccc(O)cc1,inactive,0.0019 µM (active),,inactive,inactive,inactive,0.015 µM (active),inactive,,
COC(=O)C1=C(C)NC(C)=C(C(=O)O[C@@H]2CCCN(Cc3ccccc3)C2)[C@@H]1c1cccc([N+](=O)[O-])c1,inactive,inactive,26.6 µM (active),inactive,inactive,inactive,inactive,inactive,,
O=c1[nH]ncc2ccccc12,inactive,inactive,inactive,inactive,inactive,inactive,,inactive,,
CC1=C(Br)C(=O)C(Br)=C/C1=C(/c1ccccc1S(=O)(=O)O)c1cc(Br)c(O)c(Br)c1C,inactive,inactive,inactive,18.6 µM (active),inactive,inactive,,,,
CC=C(Cl)Cl,inactive,inactive,inactive,inactive,inactive,inactive,,inactive,,
C[C@]1(Cn2ccnn2)[C@H](C(=O)O)N2C(=O)C[C@H]2S1(=O)=O,inactive,,,,,inactive,,inactive,,inactive
C[C@@H](CN(C)C)CN1c2ccccc2Sc2ccccc21,inactive,inactive,23.7 µM (active),,18.8 µM (active),21.1 µM (active),,,,
O=c1[nH]c2ccc(Cl)cc2o1,inactive,inactive,inactive,,inactive,inactive,,inactive,,
CN(C(=O)CN(CCO)CC(=O)N(C)C(C)(C)Cc1ccccc1)C(C)(C)Cc1ccccc1,inactive,inactive,inactive,inactive,inactive,inactive,,,,
CC(C)=CCC/C(C)=C/CC/C(C)=C/C(=O)OCC(=O)[C@@]1(O)CC[C@H]2[C@@H]3CCC4=CC(=O)C=C[C@]4(C)[C@H]3[C@@H](O)C[C@@]21C,inactive,inactive,13.3 µM (active),26.6 µM (active),,inactive,inactive,inactive,0.335 µM (active),
Cc1cc(O)ccc1O,inactive,inactive,55.1 µM (active),,61.8 µM (active),,,,,
CC(C)=CCC/C(C)=C/CC/C(C)=C/CCC(=O)OC/C=C(\C)CCC=C(C)C,inactive,inactive,inactive,inactive,inactive,inactive,inactive,inactive,,
C=C(C)CCCC(C)CCO (stereo not given),inactive,inactive,inactive,inactive,inactive,,inactive,inactive,,
C=C1CCC2CC1C2(C)C (stereo not given),inactive,inactive,inactive,inactive,inactive,inactive,inactive,inactive,,

Compound,Potency [1],Potency [2],Potency [3],Potency [4],Potency [5],Potency [6],Potency [7],outcome [8],Potency [9],Potency [10]
Nc1nc2ccc([N+](=O)[O-])cc2s1,inactive,,,,,,,inactive,,48.6 µM (active)
C=C(C)C(=O)OCCCCCCCCCCCCC,inactive,inactive,inactive,,inactive,inactive,,inactive,,
O=C1NC(=O)c2cc([N+](=O)[O-])ccc21,inactive,inactive,inactive,inactive,inactive,,inactive,inactive,inactive,
OCCOCC#CCOCCO,inactive,inactive,inactive,inactive,inactive,inactive,inactive,inactive,,
C=Cc1ccc(S(=O)(=O)O)cc1,inactive,inactive,inactive,inactive,inactive,inactive,,inactive,,
CCCC(C(=O)OCCN(CC)CC)(c1ccccc1)c1ccccc1,inactive,inactive,inactive,,29.8 µM (active),,inactive,inactive,,
C=C1C[C@@]23CC[C@H]4[C@@](C)(CCC[C@@]4(C)C(=O)O[C@@H]4O[C@H](CO)[C@@H](O)[C@H](O)[C@H]4O)[C@@H]2CC[C@]1(O[C@@H]1O[C@H](CO)[C@@H](O)[C@H](O[C@@H]2O[C@H](CO)[C@@H](O)[C@H](O)[C@H]2O)[C@H]1O[C@@H]1O[C@H](CO)[C@@H](O)[C@H](O)[C@H]1O)C3,inactive,inactive,inactive,inactive,inactive,,inactive,inactive,inactive,
COc1ncnc(NS(=O)(=O)c2ccc(N)cc2)c1OC,inactive,inactive,inactive,inactive,inactive,inactive,inactive,,,
CC(CC1c2ccccc2CCc2ccccc21)CN(C)C (stereo not given),inactive,inactive,,inactive,33.5 µM (active),,,,,
CC[C@]1(O)C[C@H]2CN(CCc3c([nH]c4ccccc34)[C@@](C(=O)OC)(c3cc4c(cc3OC)N(C=O)[C@H]3[C@@](O)(C(=O)OC)[C@H](OC(C)=O)[C@]5(CC)C=CCN6CC[C@]43[C@@H]65)C2)C1,inactive,,,,,,inactive,inactive,inactive,0.0266 µM (active)
CC1CC(OC(=O)C(O)c2ccccc2)CC(C)(C)N1C (stereo not given),inactive,inactive,inactive,inactive,inactive,inactive,,inactive,,
CC(C)=CC(=O)C=C(C)C,inactive,inactive,inactive,inactive,inactive,inactive,inactive,inactive,,
CC(C)Nc1cccnc1N1CCN(C(=O)c2cc3cc(NS(C)(=O)=O)ccc3[nH]2)CC1,inactive,inactive,inactive,inactive,26.6 µM (active),,inactive,inactive,,
O=C=Nc1cccc(C(F)(F)F)c1,inactive,inactive,,inactive,30.4 µM (active),inactive,inactive,inactive,inactive,
O=C1C(=O)c2ccccc2C(O)=C1C1CCC(c2ccc(Cl)cc2)CC1 (stereo not given),inactive,inactive,,,2.66 µM (active),,inactive,,,
O=C1c2ccccc2C(=O)N1CCc1noc(-c2ccc(CN3CCCCCC3)s2)n1,inactive,,,,3.15 µM (active),,,,,
CC1=Nc2ccc3ccccc3c2C1(C)C,inactive,,,inactive,,,,inactive,inactive,
OC(CCN1CCCC1)(c1ccccc1)C1CCCCC1 (stereo not given),,inactive,inactive,inactive,inactive,inactive,,inactive,inactive,8.41 µM (active)
C/C=C\C/C=C/CCCCCCCCOC(C)=O,inactive,,,inactive,61.1 µM (active),,,inactive,,
CC(=O)N/N=C/c1ccc([N+](=O)[O-])o1,inactive,,inactive,inactive,inactive,inactive,inactive,inactive,,
C(=C\c1ccccc1)/c1ccccc1,inactive,,,inactive,inactive,inactive,inactive,inactive,,
COC(=O)[C@H]1[C@H]2C[C@@H]3c4[nH]c5cc(OC)ccc5c4CCN3C[C@H]2C[C@@H](OC(=O)/C=C/c2ccc(O)c(OC)c2)[C@@H]1OC,inactive,inactive,,,8.41 µM (active),,inactive,inactive,inactive,
COc1ccccc1N1CCN(CCCCNC(=O)c2ccc(-c3ccc(C(C)=O)cc3)cc2)CC1,inactive,,,,inactive,,inactive,inactive,,
C=COCC(C)C,inactive,,,inactive,inactive,inactive,inactive,inactive,,
COC(=O)c1nc(Cl)c(Cl)nc1N,inactive,,,29.8 µM (active),29.8 µM (active),,inactive,inactive,,
CC(C)(c1ccccc1)c1ccccc1,inactive,,,,inactive,inactive,,inactive,,
